This passage reports PBM binding z-score results from the supplement of paper PMC6555819.

This assay relates to VDR:RXRa (NR concentration 270 nM, RXRa partner concentration 90 nM). The assay is described as follows: PBM binding z-score (relative to random genomic background probes); higher = stronger binding; sequences stand for … in GC…GCGATTGACAGCGTAGAATGAAGG
The protocol: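 Protein-binding microarray (Agilent 4x180K custom design, double-stranded 60-nt probes: 5' GC cap, 34-nt variable region, 24-nt constant primer region; full probe sequence given). Purified or IVT nuclear receptor:RXRα heterodimers (3:1 NR:RXRα, mostly 270:90 nM) or homodimers were incubated for 1 h in PBS with 2% milk and no ligand, then detected with Alexa488 antibodies. Fluorescence from o1-orientation probes (~5 replicates averaged) was converted to z-scores against 500 random hg19 background probes. Variable regions are seed direct-repeat (DR0–DR5) sites, all their single-nucleotide variants and half-site ablations.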
Sequence GATTGTAGATCAAGGTTAAGAAAGACTAAGCTAA showed a PBM binding z-score of 0.0632.

With TAGCCTAGGTCTGATCGGGCCAGTATACGCTATA, the PBM binding z-score is -0.771.

TATCGGAGGACACGAAAGGTCAGAGCTCGACATC registered a PBM binding z-score of 3.49.

GCAGACAGGTGAAACGCAGGTACCTCAGGGTGGC gave a PBM binding z-score of -0.756.

In turn, TGTCAAAGTTCAAAGGTAACGTCAGTATCCACAC gave a PBM binding z-score of 5.11.

TCATATAGGTAAAAGCTAGGTGAAAGTCCGATCT had a PBM binding z-score of 0.608.

As for GCTTGTAGATCTAGGTTAAGAAAGACTAAGCTAA, the PBM binding z-score was -0.392.

AGTCAAAGTTCAGTACGAGGTAACGTAAAGCACG had a PBM binding z-score of 2.89.

Turning to GCATATAGGTAATAAAAGGTGAAAGTCCGATTGT, the PBM binding z-score stood at 0.675.

Consider ATCTCTAGGTAACCAAATTCAGTGAATGCCGAAC, for which the PBM binding z-score turned out to be 0.296.

ACTAGTTGGTCAGGTGAGGTCACACACAATTCGG registered a PBM binding z-score of 4.8.

The sequence CCTTACGGGTCACTCACAGGTTATAGCATTTGGA displayed a PBM binding z-score of 3.6.

With CAAACTACGTCAAGAGGTCAAAGTCCGCTTCCCG, the PBM binding z-score turned out to be 5.03.

CCAGACAGATGAAAGGTAACTCAGTCTGGTACGC registered a PBM binding z-score of 0.208.

Regarding CGTCCAAGGTCAAAGGTCTGTGAAGAGATGACGG, the PBM binding z-score amounted to 4.54.

For CGTCCAAGTTCAACTAAGGTAACGTAAAGCACGC, the PBM binding z-score is 4.16.

With ATCGAGAGGTCGACGAGGTGAGTATACACCGTTT, the PBM binding z-score turned out to be 4.87.

The sequence AGAATGAGGTTAAGATCAGCGAAACAGAATACAT returned a PBM binding z-score of 0.872.

In turn, AGTCAGAGTTCAGGACGAGGTAACGTAAAGCACG gave a PBM binding z-score of 3.77.

With CGAACGAGGGCATGAGTTGATATCAAATGCCGAT, the PBM binding z-score was found to be 1.44.

CGTCAAACTTCAAGGTAACGTAACAGAAAGCAGC displayed a PBM binding z-score of 0.0642.

With CGCCAAAGTTCAACTAAGGTAACGTAAAGCACGC, the PBM binding z-score worked out at 4.9.

In turn, CGAACTAGGTCATCCAGGACAGTGATTACATTGA returned a PBM binding z-score of 4.57.

Sequence TCTTGTAGATCAATCAGGTTAAGAAAGCCTGAGT came in with a PBM binding z-score of 1.

In turn, TCATATAGGTAAATGCTAGGGGAAAGTCCGATCT displayed a PBM binding z-score of 0.846.

As to CCTCAGAGGACAACAGGAGGTCAGAGCTGCCAGA, the PBM binding z-score came to 2.34.

The sequence ACTTACGGGTCAACGAGGTTATATCACGCGTATA had a PBM binding z-score of 7.44.

TCAGACAGGTGAAGTTAACTCAGGTACGCAGTCG: the PBM binding z-score was determined as 0.573.

Regarding CTAACTAGGTCATCCAGGACAGTGAATACATTGA, the PBM binding z-score came out at 4.72.

ACTAGCAGGCCAAGTTTGGGTCACTCAAACAAAG returned a PBM binding z-score of 0.525.

CCTAGTTGGTCAAGGTCACAGACGCTATAGGTAC yielded a PBM binding z-score of 4.29.

Take AGACAAAGTTCATCTAGGTAACGTAAGATATGCT: the PBM binding z-score was 5.16.

In turn, ATCGAAAGGTCGTGAGGTGAGAATACAGAAAGGC returned a PBM binding z-score of 3.48.

For the sequence ATCGAAAGCTCGACGAGGTGAGTATACACCGTTT, the PBM binding z-score is -0.25.

Sequence ATCGAAAGGTCGAAGGTGAGTATACCCACCCGAA yielded a PBM binding z-score of 2.91.

TCATATAGGTAAAAGGTTAAAGTCGGTGTGGTAA displayed a PBM binding z-score of 2.73.

Regarding TCTTGTAGATCAACGGGAGGTTAAGAAAGATCGA, the PBM binding z-score is 0.477.

Sequence GGGACTGGGGCAAAGCAGGTTACCATAAGGTTGG showed a PBM binding z-score of 0.732.

For the sequence ATTGAAAGGTCGAAGGTGAGTATACCCACCCGAA, the PBM binding z-score came out at 3.13.

TATACAGGGTCAAATGCCAGAGTACGAATGTCGA: the PBM binding z-score was found to be 4.82.
